Hits are enriched below; roughly 11% of the tested compounds scored in any of these assays.
HPGD inh = qHTS Assay for Inhibitors of HPGD (15-Hydroxyprostaglandin Dehydrogenase); 15-hydroxyprostaglandin dehydrogenase [NAD(+)] (Homo sapiens), P15428; purified HPGD, NADH fluorescence kinetic, PGE2 substrate; Potency, µM, inactives show top-dose activity change, negative = inhibition, most hits filed as inhibitors; 150,000 compounds, 4.3% hits; further: potency means the concentration at half of the fitted maximal effect
Target sequence (P15428 whole entry, looked up): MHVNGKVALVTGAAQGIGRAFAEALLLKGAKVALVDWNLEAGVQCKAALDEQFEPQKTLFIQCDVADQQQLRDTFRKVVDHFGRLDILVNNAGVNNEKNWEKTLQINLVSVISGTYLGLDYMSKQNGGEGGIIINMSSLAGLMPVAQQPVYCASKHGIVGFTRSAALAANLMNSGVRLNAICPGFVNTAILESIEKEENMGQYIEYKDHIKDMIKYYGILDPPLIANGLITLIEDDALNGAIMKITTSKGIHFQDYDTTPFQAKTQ
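NADH formation kinetics: reaction with 30 uM PGE2 and 1 mM NAD+ (final), 20 nM enzyme, Tris-HCl pH 8 with Tween 20, after 15 min compound preincubation at room temperature. Fluorescence change, last versus first of five reads.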
PNC assembly inh = High Content Assay for Compounds that inhibit the Assembly of the Perinucleolar Compartment | PC3M PTB-GFP, PNC prevalence imaging, 16 h; active compounds read low | activity change (PNC), negative = inhibition, % at 10 µM | 140,000 compounds, 3.1% hits;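 active means readout at or below -70, meaning at least 70% loss of cells showing the perinucleolar compartment, a nuclear body marking cancer cells; inconclusive means readout between -30 and a set limit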;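 further: plate controls were DMSO wells for no effect and camptothecin positive control wells for full effect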
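Read-out is percentage of cells bearing a perinucleolar compartment, from automated 20x imaging of fixed, Hoechst-stained PC3M PTB-GFP cells. Cells were seeded 4 h, then exposed 16 h to compound (23 nl of library stock) in duplicate plates.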
IMPase cell inh = qHTS Assay for Identifying the Cell-Membrane Permeable IMPase Inhibitors; Inositol monophosphatase 1 (Rattus norvegicus), P97697; CHO-M1 cells, IP1 accumulation, HTRF TR-FRET ratio; inhibition (IP1 accumulation), % at 46.1 µM; 120,000 tested, under 10 active; active means well fitted curve in the direction sought with a large enough effect in the signal ratio, not every such curve was filed as active; inconclusive means small, poorly fitted or top-dose-only effect, or a change in a side signal; inactive means no such curve, though single readings can be large or run the other way; the % refers to the signal ratio;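 further: cells stimulated with carbachol in lithium chloride buffer; plate controls were DMSO basal wells for no effect and reference inhibitor wells for full effect; higher means more IMPase inhibition seen as more IP1 and lower FRET ratio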
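CHO-M1 cells (CHO stably expressing M1 receptor), compound up to 46 uM final, stimulated with carbachol (50 uM as added) in buffer with 50mM LiCl, pH 7.4, 30 min at 37C. Cytosolic IP1 read by TR-FRET; AC50 from Hill fits.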
NPSR antagonist = qHTS Assay for Antagonists of the Neuropeptide S Receptor: cAMP Signal Transduction. Q6W5P4. CHO-NPSR cells, cAMP TR-FRET, antagonist mode. Potency, µM (series often up to 38.3 µM), for the others: top-dose activity change, negative = inhibition, hits mostly inhibitors. 220,000 compounds, 1% hits. AID 1461, 2008; active means well fitted curve in the direction sought with a large enough effect; inconclusive means small, poorly fitted or top-dose-only effect, or another doubt; inactive means no such curve, though single readings can be large; an effect the other way counts as inactive or inconclusive; further: potency means the concentration at half of the fitted maximal effect; nearly all actives have a fitted effect of over 50% in size
IMPase Li inh = qHTS Assay for Identifying the Cell-Membrane Permeable IMPase Inhibitors: Potentiation with Lithium; CHO-M1 cells, IP1 TR-FRET (IP-One), carbachol + lithium; Potency, µM (series often up to 59.4 µM), for inactives: at the highest dose activity, negative = IMPase inhibition, actives largely listed as inhibitors; 210,000 compounds, 0.35% hits; active means well fitted curve in the direction sought with a large enough effect; inconclusive means small, poorly fitted or top-dose-only effect, or another doubt; inactive means no such curve, though single readings can be large; an effect the other way counts as inactive or inconclusive;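 further: IP1 builds up when IMPase is blocked and the TR-FRET signal falls; potency means the concentration at half of the fitted maximal effect; plate controls were basal vehicle for no effect and high inhibitor control for full effect; nearly all actives have a fitted effect of over 50% in size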
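CHO cells stably expressing M1 receptor (2000/well) were cultured 16–30 h, then exposed to compounds with a small lithium addition for 30 min at 37C. IP1 was measured by TR-FRET competition; AC50 from Hill fits.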
ALDH1A1 inh = qHTS Assay for Inhibitors of Aldehyde Dehydrogenase 1 (ALDH1A1); Aldehyde dehydrogenase 1A1 (Homo sapiens), P00352; Purified ALDH1A1, NADH fluorescence, propionaldehyde substrate; Potency, µM (top dose mostly 75.3 µM), inactives show at the top dose activity, negative = inhibition, hits mostly inhibitors; 220,000 compounds, 7.3% hits;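 further: potency means the concentration at half of the fitted maximal effect; plate controls were no enzyme wells and a reference inhibitor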
Target sequence (P00352 whole entry, looked up): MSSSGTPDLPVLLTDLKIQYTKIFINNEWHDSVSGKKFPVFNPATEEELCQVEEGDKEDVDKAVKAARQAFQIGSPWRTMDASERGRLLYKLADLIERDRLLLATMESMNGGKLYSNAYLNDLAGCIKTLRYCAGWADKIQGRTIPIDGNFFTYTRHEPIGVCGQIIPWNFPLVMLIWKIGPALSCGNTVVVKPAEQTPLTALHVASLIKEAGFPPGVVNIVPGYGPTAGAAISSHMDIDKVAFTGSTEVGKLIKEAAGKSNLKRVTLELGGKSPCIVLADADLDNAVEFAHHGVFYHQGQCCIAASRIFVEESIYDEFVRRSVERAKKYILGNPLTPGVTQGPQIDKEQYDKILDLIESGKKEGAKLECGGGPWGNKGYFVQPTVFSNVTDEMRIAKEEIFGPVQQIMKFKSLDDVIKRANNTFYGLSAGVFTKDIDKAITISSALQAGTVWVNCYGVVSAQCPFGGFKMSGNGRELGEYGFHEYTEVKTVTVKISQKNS
Starred values were filed as active, the others as inactive; ? = inconclusive; nt = no result shown; [ ] = remark or other dose. Unless noted, the call rests on the fitted dose curve; in most records, active means well fitted inhibition curve with a large enough effect (not every such curve was filed as active); inconclusive means small, poorly fitted or top-dose-only effect, or another doubt; inactive means no such curve, though single readings can be large or run the other way. Unless noted, on the % scale 0 is the no-effect control and ±100 the full control effect.

SMILES | HPGD inh | PNC assembly inh | IMPase cell inh | NPSR antagonist | IMPase Li inh | ALDH1A1 inh
CCOC(=O)c1c(NC(=O)CSc2n[nH]c(-c3ccco3)n2)sc(C)c1C | 16µM* | 37 | -6 | -9%[46.1 µM] | 24%[38.3 µM] | -13%
Cn1cnnc1SCC(=O)Nc1ccc(S(=O)(=O)N2CCCC2)cc1 | -1% | -23 | 6 | -8%[46.1 µM] | 27%[38.3 µM] | 3%
CC(=O)N1CCN(c2ccc(NCc3ccc4c(c3)OCO4)cc2)CC1 | -14% | 18 | 16 | -13%[46.1 µM] | 40%[38.3 µM] | ?
CCCc1nn(C)c2c(=O)[nH]c(-c3ccccc3OCC)nc12 | ? | -9 | nt | 13% | 1% | ?
O=C(COC(=O)COc1ccccc1[N+](=O)[O-])Nc1ccccc1Br | -18% | -2 | nt | 19% | -1% | 18µM*
Cc1ccc(-c2nc(Nc3ccc(N4CCOCC4)cc3)c3ccccc3n2)cc1 | nt | nt | nt | 13µM* | nt | nt
O=C(N/N=C/c1ccccc1Cl)c1[nH]c2ccc(Br)cc2c1-c1ccccc1 | -25% | ? | 1 | 4% | 2% | ?
O=C(Oc1c(Br)cc(C(=S)N2CCOCC2)cc1Br)c1ccc(Cl)cc1 | 16µM* | 36 | -1 | -11%[46.1 µM] | 10%[38.3 µM] | 6.3µM*
O=C(N/N=C/c1ccc2c(c1)OCO2)c1cc(-c2ccccc2Cl)nc2ccccc12 | ? | -18 | nt | -17% | 5% | ?
CCc1nnc(NC(=O)CSc2nc(-c3ccccc3)nc3ccccc23)s1 | -12% | 19 | nt | -38% | 10µM* | 1%
Cc1ccc(-n2nnnc2SCC(=O)c2cc(C)n(-c3cc(C)on3)c2C)c(C)c1 | -18% | ? | 6 | ? | 0%[38.3 µM] | 2.2µM*
N#C/C(=C1/CCCCCN1)c1nnc2n1CCCCC2 | -6% | 45 | 6 | -3%[46.1 µM] | 19%[38.3 µM] | -9%
Cc1ccc(NCC(=O)c2ccccc2)cc1Cl | -25% | 2 | 0[1.84 µM] | 5%[46.1 µM] | 11%[38.3 µM] | 20µM*
O=C(CCSc1ccccc1)NC1CCCC1 | 14µM* | 17 | -6 | -10%[46.1 µM] | 17%[38.3 µM] | -4%
Cc1cc(C)nc(SCc2ccc(C(=O)NN=C3CCCC3)cc2)n1 | nt | nt | nt | 10% | 8% | 2.8µM*
Cc1ccc(SCC(=O)NCCN2C(=O)CSC2=O)cc1C | -10% | -2 | -8 | 0%[46.1 µM] | 18%[38.3 µM] | 1%
O=C(c1ccco1)N1CCN(Cc2nc(Cc3ccccc3)no2)CC1 | nt | nt | nt | -7% | 7% | 22µM*
Cc1cc(=O)oc2cc(OCC(=O)N3CCN(C(=O)c4ccco4)CC3)ccc12 | nt | nt | nt | 8% | 6% | ?
Fc1ccccc1CSc1nnc(-c2cccs2)o1 | 28µM* | -18 | 5 | -10%[46.1 µM] | -5%[38.3 µM] | -2%
COc1ccc(CCNC2CC(=O)N(CCc3ccc(OC)c(OC)c3)C2=O)cc1OC (stereo not given) | -11% | 3 | -6 | -3%[46.1 µM] | 17%[38.3 µM] | 6.3µM*
COc1ccc(Cc2nnc(NC(=O)C3CCCO3)s2)cc1OC (stereo not given) | -14% | ? | 13 | -5%[46.1 µM] | -7% | ?
O=C(C1CC(c2ccccc2O)=NO1)N1CCCCC1 (stereo not given) | 7.9µM* | ? | 12 | -3%[46.1 µM] | 5%[38.3 µM] | ?
O=C(NCC1CCCO1)c1cc2ccccc2nc1Cl (stereo not given) | nt | nt | nt | 12% | -8% | 8%
CC(C(=O)O)c1n[nH]c(=O)c2ccccc12 (stereo not given) | -2% | 26 | 2 | -16%[46.1 µM] | 35%[38.3 µM] | 5%
OC[C@H](S)CS | -10% | nt | nt | nt | 17% | 0.1µM*
SMILES | HPGD inh | PNC assembly inh | IMPase cell inh | NPSR antagonist | IMPase Li inh | ALDH1A1 inh
Cc1ccc(C(NC(=O)N2CCCCC2)=C(Cl)Cl)cc1F | -14% | -6 | nt | -5% | 1% | 0.11µM*
COC(=O)[C@H](Cc1ccccc1)NC(=O)O[C@@H]1C(=O)c2cc(OC)ccc2O[C@H]1c1cccc(OC)c1 | -20% | nt | nt | nt | -13% | 20µM*
COc1ccc(C(=O)/C=C/c2ccc(N3CCCCC3)c([N+](=O)[O-])c2)cc1 | -15% | -27 | 0 | -36% | 12% | 4.5µM*
COc1cccc(NC(=O)/C=C/c2ccco2)c1 | nt | nt | nt | -12% | 6% | 25µM*
Cc1cc(C)cc(NC(=S)NCCc2ccc(S(N)(=O)=O)cc2)c1 | -5% | -11 | nt | 15% | 6% | ?
Cc1ccccc1C(=O)NC1CCN(Cc2nnnn2Cc2ccccc2)CC1 | -16% | -21 | 10 | -13%[46.1 µM] | 20%[38.3 µM] | ?
COc1ccc(-n2c(N3CCN(C)CC3)nc3sc4c(c3c2=O)CCCCC4)cc1 | ? | -16 | -1 | -4%[46.1 µM] | -2%[38.3 µM] | 2.8µM*
CC(C)CCN1C(=O)c2ccc(-c3nc4ccccc4c(=O)o3)cc2C1=O | ? | 11 | ? | -7%[46.1 µM] | -22%[38.3 µM] | 7.1µM*
O=C(Nc1nc(-c2cccs2)cs1)c1cccc(S(=O)(=O)N2CCCCCC2)c1 | -20% | -13 | 8 | 10µM* | 24%[38.3 µM] | ?
Cc1nc2nc(Cc3ccccc3)nn2c(C)c1Cl | -17% | 3 | 3 | -2%[46.1 µM] | 24%[38.3 µM] | 14µM*
CN(C)c1ccc(C(=O)Nc2cc(C(F)(F)F)ccc2-n2cncn2)cc1 | -23% | -92* | -4 | -23%[46.1 µM] | -5%[38.3 µM] | ?
O=C(CSc1nnc(-c2ccc(F)cc2)c2ccccc12)Nc1cccc(Cl)c1 | -3% | ? | 5 | -43% | 12% | 10%
COc1cccc(C(=O)CN2C(=O)C(C)(C)Oc3ccc(C(=O)N4CCCCCC4)cc32)c1 | 2.2µM* | 22 | 13 | -24%[46.1 µM] | 27%[38.3 µM] | ?
O=C(Nc1ccccc1C(=O)N1CCCC1)c1ccc(Cl)c([N+](=O)[O-])c1 | nt | nt | nt | -25% | 12% | -15%
O=C1CC2(CCCC2)CC(=O)N1CCCCNC[C@H]1COc2ccccc2O1 | -2% | nt | 0 | nt | 20% | 10µM*
CN(C)S(=O)(=O)c1ccc(C(=O)NCc2nnc(SCC(=O)Nc3ccc(F)cc3)n2-c2ccc(F)cc2)cc1 | -12% | 37 | nt | 17% | -7% | 7.1µM*
Cc1nc(NC(C)(C)CO)c([N+](=O)[O-])cc1[N+](=O)[O-] | -5% | -119* | nt | 13% | 1% | 3%
Cc1ccc(SCCC(=O)N/N=C/c2ccccc2O)cc1 | nt | 5 | -4 | -10%[46.1 µM] | nt | -8%
CCOc1ccc(NC(=O)c2sc3nc4c(c(-c5ccccc5)c3c2N)C(=O)CC(C)(C)C4)cc1 | nt | nt | 8 | nt | nt | nt
Cc1[nH]c2c(Cl)cccc2c1CCNC(=O)C1CCCCC1C(=O)OCC(F)(F)F (stereo not given) | -4% | -119* | -2 | -57% | 14% | ?

Bioassay records as filed in PubChem.
